# Only some compounds are listed: those with a hit (about 2.4% of all), similar ones and a draw of the others.
# Cruzain inh Det: inhibitors of Trypanosoma cruzi cruzain with detergent; AID 1478; P25779; Potency, µM, for the others: max response, negative = inhibition, most hits filed as inhibitors; purified cruzain, Z-FR-AMC fluorescence, 0.01% Triton; 200,000 tested, 0.43% active;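 further: plate controls were neutral wells for no effect and buffer without enzyme for full effect; nearly all actives have a fitted effect of over 40% in size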
# Target sequence (P25779 123-467 limits assumed): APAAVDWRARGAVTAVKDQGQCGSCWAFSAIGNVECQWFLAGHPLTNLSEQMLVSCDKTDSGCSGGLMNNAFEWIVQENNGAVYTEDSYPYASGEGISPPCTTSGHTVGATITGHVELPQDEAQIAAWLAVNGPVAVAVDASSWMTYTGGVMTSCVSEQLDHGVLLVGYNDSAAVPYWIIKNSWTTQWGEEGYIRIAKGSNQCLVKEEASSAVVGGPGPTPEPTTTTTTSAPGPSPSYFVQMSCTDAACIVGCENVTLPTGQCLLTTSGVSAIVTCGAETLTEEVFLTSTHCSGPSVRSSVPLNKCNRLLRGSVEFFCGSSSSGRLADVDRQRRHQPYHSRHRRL
#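 Cysteine protease activity tested under reducing, mildly acidic conditions (100 mM sodium acetate pH 5.5, 5 mM DTT) plus 0.01% Triton X-100. Cruzain 1.5 nM; substrate Z-FR-AMC 2 uM; 15 min compound preincubation at room temperature.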
# Cruzain inh noDet: cruzain (T. cruzi) inhibition without detergent | P25779 | purified cruzain, Z-FR-AMC fluorescence, no detergent | Potency, µM, for the others: max response, negative = inhibition, usual class: inhibitors | 200,000 tested, 2.3% active;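 further: plate controls were enzyme without inhibitor for no effect and buffer without enzyme for full effect; nearly all actives have a fitted effect of over 40% in size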
#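 Purified cruzain at 1.5 nM, pre-incubated 15 min with compound at room temperature in 100 mM sodium acetate pH 5.5, 5 mM DTT, 0.00005% Triton X-100. Reaction started with 2 uM Z-FR-AMC; AMC fluorescence increase over 60 s gives rate.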
# Starred values were filed as active, the others as inactive; ? = inconclusive. The call rests on the fitted dose curve; in most records, active means well fitted curve in the direction sought with a large enough effect; inconclusive means small, poorly fitted or top-dose-only effect, or another doubt; inactive means no such curve, though single readings can be large; an effect the other way counts as inactive or inconclusive. Potency means the concentration at half of the fitted maximal effect.
SMILES,Cruzain inh Det,Cruzain inh noDet
O=C(Nc1cccc(C(F)(F)F)c1)Nc1ccc(N2CCCC2)c(S(=O)(=O)Nc2ccccc2Cl)c1,0%,6.3µM*
Cc1cccc(-c2cccc(-c3cc(=O)oc4cc5c(cc34)OCO5)c2)c1,-1%,35µM*
O=C(COC(=O)Cc1ccsc1)NC1CCCCCC1,5%,7%
Cc1nn(C(C)C(=O)NCc2ccc(OC(C)C)cc2)c(=O)c2c1sc1ccccc12 (stereo not given),?,28%
COc1ccc(C2(CNC(=O)C(=O)Nc3ccc(F)cc3)CCCC2)cc1OC,-1%,?
CCOC(=O)c1c(C)c(-c2ccccc2)n(CC(=O)NC2CCCCCC2)c1C,-1%,15%
CCOC(=O)c1c(NC(=O)CSc2ncnc3ccccc23)sc(C(C)=O)c1C,-3%,?
O=C(NCc1cccc(F)c1)c1ccccc1NC(=O)c1nsc2ccccc12,1%,?
CCc1cccc(C)c1Nc1c(-c2ccc(SC)cc2)nc2sccn12,-6%,?
Cc1ccc(N2C(=O)CC(Sc3nc(-c4ccccc4)c4cc(Cl)ccc4n3)C2=O)c(C)c1 (stereo not given),-8%,16µM*
CC1(C)C2([N+](=O)[O-])CN3CC1([N+](=O)[O-])CN(C2)C3c1ccccc1 (stereo not given),4%,20µM*
Cc1cc(C)c(NC(=O)COc2ccccc2C(=O)Nc2ccc3c(c2)oc2ccccc23)c(C)c1,-5%,5µM*
CC1=NN(c2ccc(S(=O)(=O)O)cc2C)C(=[OH+])[C@H]1N=Nc1cc(S(=O)(=O)O)ccc1C(=O)O.O.[Cr],-9%,-7%
COc1ccc(CCNC(=O)CCc2cn(Cc3ccc(F)cc3)c3ccccc23)cc1OC,-4%,?
CCOC(=O)c1c(NC(=O)CN2C(=O)NC3(CCC(CC)CC3)C2=O)sc(C)c1-c1ccc(C)cc1 (stereo not given),-2%,20µM*
N#Cc1c(-c2ccccc2)cc(-c2ccccc2)nc1SCC(O)CS(=O)(=O)Cc1ccc(Cl)cc1 (stereo not given),-5%,7.9µM*
CC(C)(CO)Nc1nc(Nc2ccccc2)nc(Nc2ccccc2)n1,-14%,-2%
CC[N+](CC)(CCNC(=O)C(=O)NCC[N+](CC)(CC)Cc1ccccc1Cl)Cc1ccccc1Cl,-2%,-2%
COc1ccc2oc(=O)c(-c3csc(Nc4cccc(O)c4)n3)cc2c1,-12%,25µM*
N#C/C(=C\C=C\c1ccccc1)c1nc(-c2ccc3c(c2)OCO3)cs1,-4%,25µM*
Clc1ccc(/C=C\c2nc(Cl)c(-c3ccc(Cl)cc3)c(Cl)n2)cc1,2%,-9%
COc1ccccc1C(=O)NC1(C(F)(F)F)C(=O)Nc2c1c(=O)[nH]c(=O)n2-c1ccccc1 (stereo not given),-2%,1%
CCCCn1c(SCC(=O)c2ccccc2)nc2sc3c(c2c1=O)CCCC3,0%,-11%
COc1cc(/C=C/c2nc(C#N)c(NC3CCCCC3)o2)cc(OC)c1OC,33%,?
Cc1ccc(CN(C(=O)COc2ccc(Cl)cc2Cl)C2CCS(=O)(=O)C2)o1 (stereo not given),-9%,?
SMILES,Cruzain inh Det,Cruzain inh noDet
Cc1csc2nc(-c3ccc(NS(=O)(=O)c4cc(F)ccc4F)cc3)cn12,-4%,32µM*
Cc1csc(NC(=O)c2cc3c(C)nn(Cc4ccccc4Cl)c3s2)n1,-6%,25µM*
O=C(Nc1ccc2c(c1)OCO2)C1CCN(S(=O)(=O)Cc2ccccc2)CC1,2%,-9%
COc1ccc(NC(=O)c2ccc3c(c2)c(C)c(C)n3Cc2ccc(F)cc2)c(OC)c1,-1%,?
Cc1ccc(C)c2sc(NC(=O)c3ccc(N4CCCCC4)c([N+](=O)[O-])c3)nc12,4%,7.9µM*
CC1(c2ccc(Cl)cc2)CC(C)(C)N(C(=O)c2ccccc2)c2ccccc21 (stereo not given),-3%,?
CC1=C(c2ccc(F)cc2)S(=O)(=O)N=C1N1CCC(C(=O)NCCc2cccc(C)c2)CC1,-2%,8%
COc1ccc(OC)c(/C=N/NC(=O)Cc2nc3ccccc3[nH]2)c1,22µM*,?
CCOc1ccccc1NS(=O)(=O)c1c(-c2ccc(C)cc2)csc1C(=O)OC,-8%,?
O=S(=O)(Nc1nc(-c2sccc2Cl)cs1)c1cc(Cl)ccc1Cl,20µM*,?
CCS(=O)(=O)N1CCc2cc(C(=O)Nc3ccc(OC)c(Cl)c3)ccc21,-8%,23%
Nc1ccc(-c2nc3ccc([N+](=O)[O-])cc3[nH]2)cc1,-9%,-2%
Cc1ccc(NC(=O)Cn2nc(-c3ccccc3)nc(Cc3ccc(Cl)cc3)c2=O)cc1,1%,25µM*
COC(=O)c1c(NC(=O)C2CC2)sc2c1CCCC2,-6%,-7%
O=C(NCCc1cn2ccsc2n1)C1CCCCC1,-7%,13µM*
CC(=O)c1ccc(NS(=O)(=O)c2ccc(C)cc2)cc1,1%,6%
Cc1ccc2nc(SCc3nc(-c4ccccc4C)no3)[nH]c2c1,-24%,-7%
CCOC(=O)c1cc(S(=O)(=O)NCc2ccc(Cl)cc2)[nH]n1,0%,-14%
CCc1ccc(NC(=O)CSc2nc3cc(C(=O)OC)ccc3c(=O)n2Cc2ccco2)cc1,1%,5µM*
O=C(CNC(=O)/C(=C\c1ccccc1)NC(=O)c1ccc(Br)cc1)OCc1ccccc1,-30%,-10%
C=CCn1c(=O)n2ncnc2c2c3c(sc21)CCCC3,0%,-10%
Cc1ccc(C2C(=O)N(C3CCCCCC3)CC(=O)N2CCC2=CCCCC2)cc1 (stereo not given),1%,-6%
CC(C)c1ccc(NC(=O)Cn2c(=O)n(Cc3nc(-c4ccccc4)no3)c(=O)c3cc4c(cc32)OCO4)cc1,0%,13µM*
CCCS(=O)(=O)Nc1cc(-c2cn3cccc(C)c3n2)ccc1C,0%,0%
COC(=O)N1C(C)=Cc2ccccc2C1CC(C)=O (stereo not given),-2%,-6%
SMILES,Cruzain inh Det,Cruzain inh noDet
COc1cc(/C=C2\SC(=S)N(CC(=O)Nc3ccccn3)C2=O)cc(OC)c1OC,-13%,-2%
COc1ccccc1CNC(=O)c1c(O)c2cc(OC)c(OC)cc2[nH]c1=O,-6%,3.2µM*
CC1CCN(c2nc3ccccc3nc2C(C#N)C(=O)NC2CCCCC2)CC1 (stereo not given),-4%,20µM*
O=C(Cn1c(=O)n(Cc2ccco2)c(=O)c2c3c(sc21)CCCC3)Nc1ccccc1,-6%,25µM*
COc1ccc(/C=N/c2c(-c3ccc(OC)cc3)nc3n2CCS3)cc1,-8%,?
CCC(Sc1nc2nccnc2c(=O)n1Cc1ccc(OC)cc1)C(=O)NC1CCCCC1 (stereo not given),-3%,13%
CCCCOCCOCCOCc1cc2c(cc1CCC)OCO2,-1%,18%
O=C(Nc1ccc(-c2nc3ccccc3o2)c(O)c1)c1cc(Cl)ccc1Cl,0%,12%
Cc1cccc(C)c1NC(=O)COC(=O)c1ccc(N2CCCC2)c([N+](=O)[O-])c1,-2%,10µM*
CCC1=C2CC[C@H]3C(=O)N(c4ccccc4)C(=O)[C@H]3[C@H]2[C@@]2(Cc3ccccc3)C(=O)N(CC(=O)OC)C(=O)N2C1=O,-6%,8%
CC(=O)Nc1ccc(S(=O)(=O)Nc2ccc(-c3cn4c(C)csc4n3)cc2)cc1,-4%,?
COc1ccccc1CNS(=O)(=O)c1cnc(N)nc1,-1%,-16%
O=C(CSc1ncc(S(=O)(=O)c2ccc(Cl)cc2)c(=O)[nH]1)Nc1ccc2c(c1)OCCO2,-12%,23%
CCOC(=O)C1=C(N)n2c(s/c(=C/c3ccccc3)c2=O)=C(C(=O)OCC)C1c1ccccc1 (stereo not given),-2%,-9%

# Screening results deposited in PubChem by National Center for Advancing Translational Sciences (NCATS).
